The list is not random: actives were taken first. Their share in the collection is about 12%.
JMJD2A Tudor = inhibitors of human JMJD2A Tudor domain | O75164 | AlphaScreen JMJD2A-Tudor / H3K4me3 peptide binding | Potency, µM (doses to about 114 µM), for inactives: at the top dose activity change, negative = inhibition, usual class: inhibitors | actives 4.4% (n = 390,000) | AID 504339; also: % is scaled to controls: 0 for no effect and ±100 for the full control effect; nearly all actives have a fitted effect of over 50% in size
G9a block = blocks human histone lysine methyltransferase G9a; Q96KQ7; G9a H3K9 monomethylation, AlphaScreen, 2 h; Potency, µM (series often up to 102 µM), for the others: at the top dose activity, negative = inhibition, hits mostly inhibitors; actives 8.8% (n = 350,000); AID 504332; also: % is scaled to controls: 0 for no effect and ±100 for the full control effect; nearly all actives have a fitted effect of over 75% in size
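Compounds were preincubated with 20 nM G9a for 15 min, after which biotinylated H3K9 peptide (500 nM) and SAM (20 uM) started a 2 h room-temperature reaction. Monomethylated product was quantified by antibody-based AlphaScreen chemiluminescence.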
HP1b binding inh = inhibitors of HP1-beta chromodomain binding to methylated histone tails; P83916; AlphaScreen HP1-beta / biotin-H3K9me3 peptide binding; Potency, µM (doses to about 114 µM), without a hit: at the top dose activity change, negative = inhibition, hits mostly inhibitors; actives 0.56% (n = 390,000); AID 540317; also: nearly all actives have a fitted effect of over 70% in size
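HP1-beta protein (50 nM final) preincubated 30 min at room temperature with biotinylated H3(1-18)K9me3 peptide (50 nM) in PBS pH 7.4, 0.01% Tween-20, then compound added for 30 min. AlphaScreen streptavidin donor/nickel chelate acceptor beads (10 ug/mL final), 30 min dark, luminescence read.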
Sfp PPTase inh = Sfp phosphopantetheinyl transferase inhibition; Biochemical Sfp PPTase activity, qHTS; Potency, µM, inactives show largest response in the series, negative = inhibition, most hits filed as inhibitors; actives 3.5% (n = 310,000);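 also: the enzyme is Sfp with the accession as filed and its product quenches rhodamine fluorescence; 0% = enzyme reaction without inhibitor and -100% = no enzyme wells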
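Fluorescence-quenching assay: 15 nM Sfp-PPTase preincubated 15 min at room temperature with compound, then 5 uM rhodamine-CoA and 12.5 uM BHQ-2-labelled YbbR peptide added. Fluorescence (ex 525/em 598 nm) read at start and after 30 min; difference gives rate.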
BAZ2B inh = blocks human BAZ2B; AlphaScreen BAZ2B-H3K14Ac peptide displacement; Potency, µM (series often up to 114 µM), without a hit: at the highest dose activity change, negative = inhibition, actives largely listed as inhibitors; actives 4.4% (n = 360,000); AID 504333; also: % is scaled to controls: 0 for no effect and ±100 for the full control effect; nearly all actives have a fitted effect of over 60% in size
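AlphaScreen displacement of biotin-H3(5-23)K14Ac peptide (50 nM final) from BAZ2B (50 nM final) in PBS pH 7.4, 0.01% Tween-20; complex preformed 30 min RT, then compounds (top 110 uM) 30 min RT, beads 20 min dark.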
* marks the source's active call; other numbers are inactive results; ? = inconclusive; . = no result shown; ! = not confirmed by another sample; [ ] = another dose, or the depositor's remark. Calls follow the shape of the dose curve; as a rule, active = well fitted curve in the direction sought with a large enough effect; inconclusive = small, poorly fitted or top-dose-only effect, or another doubt; inactive = no such curve, though single readings can be large; an effect the other way counts as inactive or inconclusive. Potency is read from the fitted curve at half-maximal effect.

SMILES	JMJD2A Tudor	G9a block	HP1b binding inh	Sfp PPTase inh	BAZ2B inh
Cc1cc2c(cc1S(=O)(=O)NCc1ccc(F)cc1)OCC(=O)N2	-23%	-42%[59 µM]	20%	.	-27%
CCOC(=O)CSc1ccc(S(=O)(=O)N2CCCCC2)cc1[N+](=O)[O-]	?	-14%	-6%	2%	?
Cc1ccc(Sc2cc(NCCCO)c([N+](=O)[O-])c3nonc23)cc1	-12%[11.4 µM]	50µM*	-5%	-24%	-25%
CCOC(=O)c1c(NC(=O)c2cc(-c3ccccc3OC)on2)sc(C)c1C	-18%	2.8µM*	?	.	-3%
CCN(CC)S(=O)(=O)c1cccc(C(=O)N/N=C(\C)c2ccc(O)cc2O)c1	?	28%	30%	16%	8.9µM*
CN(C)S(=O)(=O)c1cc(NC(=O)CN2CCOCC2)ccc1Cl	14µM*	23%	-1%	24%	-5%
Cc1ccccc1-n1c(-c2cccnc2)n[nH]c1=S	11µM*	5µM*	38%	7%	-4%
COc1ccc(CN2C(=O)CSCC2=O)cc1OC	-1%	-25%	30%	3%	-14%
CN1CCN(C(=S)NC(=O)/C=C/c2cccs2)CC1	?	50µM*	24%	-7%	-17%
Cc1ccc(-c2nc(S(=O)(=O)c3ccc(F)cc3)c(SCC(=O)NCC3CCCO3)o2)cc1 (centres undefined)	-19%[57.1 µM]	14µM*	-19%	-7%	1%
C=CCc1cccc(CNc2nc3ccccc3n2CCC)c1O	-16%	8%[12.7 µM]	38%	11%	-1%
O=C(Nc1cccc(S(=O)(=O)Nc2ccccc2F)c1)c1ccc2ccccc2n1	25µM*	2.8µM*	?	8.9µM*	?
Nc1c(Cl)ncnc1N/N=C/c1ccccn1	28µM*	?	-19%	-7%	5.6µM*
COc1ccc(S(=O)(=O)N2CCN(Cc3ccccc3)CC2)cc1OC	-15%	.	18%	1%	-4%
COc1ccc(C(=O)NC(=S)NNC(=O)c2cccc(C)c2)cc1	-32%	.	-16%	.	.
O=C(COC(=O)c1cc(Br)ccc1Cl)NC1CC1	3%	9%[59 µM]	38%	0%	-1%
COc1cc2c(cc1OC)C(C)N(C(=O)c1cc3ccccc3o1)CC2 (centres undefined)	-30%	-7%	5%	-6%	-37%
CC1=NN(c2ccccc2)C(=O)C1(C)C	-5%	-1%[59 µM]	16%	13%	3%
C=CCOc1ccc(C2/C(=C(/O)c3ccc4c(c3)CC(C)O4)C(=O)C(=O)N2CCCN2CCOCC2)cc1 (centres undefined)	?	45µM*	2%	-3%	-30%
CCCCC(CC)C(=O)Nc1cc(=O)[nH]c2nc3ccccc3n12 (centres undefined)	-6%	16%	43%	-3%	1%
CC(=O)CCc1ccc(OCC(O)CNC2CCCc3ccccc32)cc1 (centres undefined)	3.5µM*	?	-42%	-10%	?
Cc1cc(N2CCC(C)CC2)nc2ccc(NC(=O)CCC(=O)N3CCN(c4cccc(C(F)(F)F)c4)CC3)cc12	14%	-3%[59 µM]	40%	.	6%
CSc1ccccc1NC(=O)c1cc(-c2cccnc2)nc2ccc(Br)cc12	?	-3%[12.7 µM]	7%	45µM*	?
COc1ccc(CC(=O)N(C)CC(=O)Nc2ccc(F)cc2)cc1S(=O)(=O)N1CCOCC1	-9%	-10%[59 µM]	39%	.	12%
O=C(O)c1ccc(NCc2nc3ccccc3n2Cc2ccccc2)cc1	-9%	1%	39%	18%	50µM*
SMILES	JMJD2A Tudor	G9a block	HP1b binding inh	Sfp PPTase inh	BAZ2B inh
O=C(N/N=C/c1cccc([N+](=O)[O-])c1)c1cc[n+](CCO)cc1	-23%	-37%	21%	8%	50µM*
CCOc1ccccc1N(CC(=O)NCc1ccccc1)C(=O)CCC(=O)Nc1cc(C)ccn1	-15%	3%	33%	-2%	?
Cc1ccc(Cl)cc1N1CCN(CC(O)COC(C)C)CC1 (centres undefined)	-9%	.	41%	3%	2%
Cn1ncc(C(N)=O)c1NC(=S)NC(=O)c1ccc(Br)o1	-12%	18µM*	-8%	-87%	-28%
COc1ccc(C2NN=C(c3ccc(C)cc3)S2)cc1 (centres undefined)	-12%	32µM*	18%	9%	11%
CC(C)n1c(=S)[nH]c2c1c(=O)[nH]c(=O)n2C	2µM*	?	10µM*	10µM*	?
COC(=O)/C(=N/Nc1ccccc1Cl)Sc1nnc(C(O)c2ccccc2)n1-c1ccccc1 (centres undefined)	-18%	45µM*	30%	-22%	15%
COc1cc(OC)c(NC(=O)CSCc2nc(-c3ccc(OC)c(OC)c3)no2)cc1Cl	-12%	6%[59 µM]	42%	.	0%
CCCCC1NC(C(=O)O)CS1 (centres undefined)	32µM*	5µM*	?	?	50µM*
Cc1ccc(C(C)C)c(OCCN2C(=O)NC(C)(C)C2=O)c1	0%[57.1 µM]	-9%	24%	23%	1%
CCN1C(C)=C(C(=O)OC(C)C)C(c2ccccc2Cl)C2=C1COC2=O (centres undefined)	.	.	.	-2%	.
Cc1ccc(CNC(=O)C2CC(=O)N(C3CCCC3)C2)cc1 (centres undefined)	-4%	16%[12.7 µM]	14%	.	-4%
CCN(CC)CCCOc1nc(C)nc2c1oc1ccccc12	-19%	35µM*	18%	10%	?
O=C(COc1ccccc1)Nc1nnc(S(=O)(=O)N2CCCC2)s1	?	8.9µM*	46%	5%	?
CC(=C\C(=O)O)/C(=C\c1cccc2ccccc12)C(=O)O	5%	7%	49%	9%	2%
CCn1c(SCC(=O)c2ccccc2)nc2sc3c(c2c1=O)CCN(C)C3	?	25µM*	-38%	50µM*	-39%
CCOC(=O)COc1nc(C)c(Br)c(OC)n1	-1%	?	18%	-3%	0%
CCOC(=O)c1oc2ccc(S(=O)(=O)n3nc(-c4cc(OC)c(OC)c(OC)c4)cc3N)cc2c1C	-19%	?	46%	12%	-18%
O=C(NNS(=O)(=O)c1ccc(Br)cc1)c1ccncc1	?	39%[0.501 µM]	5%	-4%	-28%
O=C(Nc1nc2c(Cl)ccc(Cl)c2s1)C1CC1	-9%	.	16%	11%	-7%
COC(=O)c1c(C)nn(-c2ccccc2)c1-n1cccc1	3%	-22%	29%	-16%	7%
C=CCN1c2ccccc2[C@]23C[C@@H](C(=O)OC)N(S(=O)(=O)c4ccc(C(F)(F)F)cc4)C2=NC(C(=O)OC)=C(C(=O)OC)[C@H]13	.	.	.	1%	.
